Test results reported in PubChem BioAssay AID1645875 (National Center for Advancing Translational Sciences (NCATS), 2021).
Results filed as inconclusive are left out. Activity calls are given as the source filed them. Calls follow the shape of the dose curve; as a rule, active = well fitted inhibition curve with a large enough effect; inconclusive = small, poorly fitted or top-dose-only effect; inactive = no such curve, though single readings can be large or run the other way.

These molecules were tested against N-terminal Xaa-Pro-Lys N-methyltransferase 1 (Homo sapiens) (UniProt Q9BV86) (assay: Orthogonal qHTS for Inhibitors of N-terminal methyltransferase 1 (NTMT1): ThioGlo Assay). Conditions: NTMT1 SAHH-coupled ThioGlo fluorescence, 30 min; series mostly up to 84.5 µM.
Sequence of N-terminal Xaa-Pro-Lys N-methyltransferase 1 (Homo sapiens) (Q9BV86 whole entry, looked up): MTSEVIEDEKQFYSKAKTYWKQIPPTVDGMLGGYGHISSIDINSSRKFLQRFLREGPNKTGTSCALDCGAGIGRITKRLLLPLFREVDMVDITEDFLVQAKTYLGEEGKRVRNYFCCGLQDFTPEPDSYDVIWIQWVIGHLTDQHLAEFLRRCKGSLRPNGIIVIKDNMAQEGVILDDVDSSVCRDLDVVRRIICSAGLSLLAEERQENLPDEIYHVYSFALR
Outline: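 ThioGlo3 (15 uM) detects the thiol product formed by SAHH (10 uM) from SAM (100 uM) turnover by 125 nM NTMT1 (all final), with compounds in concentration series. Readings at ex 340/em 450 nm at start and after 30 min at room temperature; data background-normalized.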
Clc1ccc(Nc2nnc(Cc3ccncc3)c3ccccc23)cc1 was tested, and the Potency was 62.2 µM (active).
COc1cc2c(NC3CCN(CC4CCCCC4)CC3)nc(N3CCCCC3)nc2cc1OCCOCCN(C)C was tested, and the Potency was 12.3 µM (active).
O=C([C@@H]1CCCN(c2ccc3[nH]c(C4(n5cc(Cl)cn5)CC4)nc3n2)C1)N1CCCC1 was tested, and the Potency was 22.1 µM (active).
COc1ccc(-c2nnc3n2N=C(c2c(OC)cccc2OC)CS3)cc1OC was tested, and the Potency was “inactive”.
Nc1ccc(C(=O)Nc2cccc(-c3nc(N4CCOCC4)c4oc5ncccc5c4n3)c2)cn1 was tested, and the Potency was 22.1 µM (active).
COc1cc2c(NC3CCN(CC4CCCCC4)CC3)nc(N3CCCN(C)CC3)nc2cc1OCCOCCN(C)C was tested, and the Potency was “inactive”.
